This note sets out measurements from PubChem BioAssay (NCI).

What all share (experiment): NCI-60 one-dose screen, 48 h (100 = growth as untreated, 0 = no growth, -100 = all killed)
One assay has as its system UACC-62 melanoma. The following applies: 10 µM unless noted.
In a further assay the test system is K-562 leukemia. The following applies: 10 µM unless noted.
For a further assay, the system named is MALME-3M melanoma. The following applies: 10 µM unless noted.
The subject of the next assay is MDA-MB-231 breast. The following applies: 10 µM unless noted.
A further assay concerns RXF 393 renal. The settings on record: 10 µM unless noted.
The next assay deals with SF-268 CNS. The following applies: 10 µM unless noted.
A further assay has as its system SF-295 CNS. The settings on record: 10 µM unless noted.
Another assay relates to SF-539 CNS. The following applies: 10 µM unless noted.
The subject of another assay is UACC-257 melanoma. The following applies: 10 µM unless noted.
The subject of a further assay is M14 melanoma. The following applies: 10 µM unless noted.
In a further assay the test system is HCT-15 colon. The settings on record: 10 µM unless noted.
In the next assay the test system is HT29 colon. The settings on record: 10 µM unless noted.
The next assay relates to SNB-75 CNS. The settings on record: 10 µM unless noted.
The subject of another assay is SNB-19 CNS. The settings on record: 10 µM unless noted.
The subject of a further assay is PC-3 prostate. The following applies: 10 µM unless noted.
The next assay has as its system SK-MEL-5 melanoma. The following applies: 10 µM unless noted.
For the next assay, the system named is LOX IMVI melanoma. The settings on record: 10 µM.
Another assay relates to SK-MEL-28 melanoma. The following applies: 10 µM unless noted.
The next assay has as its system U251 CNS. The following applies: 10 µM unless noted.
For the next assay, the system named is DU-145 prostate. The settings on record: 10 µM unless noted.

SMILES strings stand for the structures. Where “and” joins values, the source holds several entries; their conditions need not be identical. Equal values may be shown once. The panel holds about 83,000 compounds, 20% with a hit somewhere; the sample as a whole holds those more often.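 Growth was measured after 48 h exposure to one concentration of compound in 96-well plates. Values under 10 count as active.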 Values without a mark were called inactive. Calls of active or inactive are those of the source.

`C=C1C(=O)OC2CC3(C)CCCC(C)C3=CC12` (stereo not given): the growth in the assay with UACC-62 melanoma was -100% [100 µM] (active) and -93.9% [100 µM] (active).
Take `O=C1C=Cc2ccccc2/C1=C/c1nc(-c2ccccc2)oc1O`: the growth in the assay on K-562 leukemia was 96.8%; in the assay on MALME-3M melanoma, 74.4%; with MDA-MB-231 breast, 73.6%; with RXF 393 renal, 101%; in the assay on SF-268 CNS, 84.8%; in the assay with SF-295 CNS, 101%. Moreover, the growth with SF-539 CNS is 87.7%; in the assay with UACC-257 melanoma, 105%; in the assay on M14 melanoma it was 93.5%; in the assay on HCT-15 colon, 92.4%; in the assay with HT29 colon, 108%; in the assay with SNB-75 CNS, 70.8%. Further, the growth in the assay on SNB-19 CNS was 102%; in the assay with PC-3 prostate, 89.1%; in the assay with SK-MEL-5 melanoma it was 92.4%; with UACC-62 melanoma, 93.8%; in the assay with LOX IMVI melanoma, 84.8%; in the assay on SK-MEL-28 melanoma it was 106%.
Regarding `CCOC(=O)/C(=C\c1ccc2ccccc2c1)P(=O)(OCC)OCC`, the growth with K-562 leukemia was 11.8%; with MALME-3M melanoma, 72.1%; with MDA-MB-231 breast, 16.3%; in the assay on RXF 393 renal it was -23.4% (active); in the assay on SF-268 CNS, 42.6%; in the assay with SF-295 CNS, 60.1%. Further, the growth with SF-539 CNS is 28.9%; with UACC-257 melanoma it was 63.8%; in the assay on M14 melanoma it was 31.7%; with HCT-15 colon, 2.93% (active); with HT29 colon it was 3.89% (active); with SNB-75 CNS, 35.2%. In addition, the growth with SNB-19 CNS was 41.8%; in the assay with U251 CNS, 38.2%; in the assay on PC-3 prostate, 58.5%; in the assay on SK-MEL-5 melanoma, 44.4%; in the assay on UACC-62 melanoma, 9.26% (active); in the assay on LOX IMVI melanoma, -55.6% (active). Besides, in the assay on SK-MEL-28 melanoma, the growth was 18.7%.
For `O=C(c1ccc(O)c(Br)c1)c1ccc(O)c(Br)c1`, the growth in the assay with DU-145 prostate is 87%; in the assay with MALME-3M melanoma, 106%; with MDA-MB-231 breast, 101%; with RXF 393 renal, 107%; in the assay on SF-268 CNS it was 90.6%; in the assay on SF-295 CNS it was 118%. Besides, the growth with SF-539 CNS is 90.1%; with UACC-257 melanoma, 110%; in the assay with HCT-15 colon, 104%; in the assay with HT29 colon it was 114%; in the assay on SNB-75 CNS it was 94.9%; in the assay on SNB-19 CNS, 94.3%. The growth in the assay with U251 CNS is 109%; in the assay with PC-3 prostate, 101%; in the assay with SK-MEL-5 melanoma, 99.4%; with UACC-62 melanoma, 97.1%; in the assay with LOX IMVI melanoma, 108%; with SK-MEL-28 melanoma it was 110%.
As to `OCCOSCCO`, the growth in the assay on DU-145 prostate was 122%; in the assay on K-562 leukemia, 102%; with MDA-MB-231 breast, 121%; with RXF 393 renal, 100%; in the assay on SF-268 CNS it was 119%; in the assay with SF-539 CNS, 100%. Moreover, the growth was 102% in the assay on UACC-257 melanoma; 100% with M14 melanoma; 89% in the assay with HCT-15 colon; 106% in the assay on HT29 colon; 99.3% with SNB-75 CNS; 110% with SNB-19 CNS. In addition, the growth in the assay with U251 CNS was 101%; in the assay with PC-3 prostate, 113%; with UACC-62 melanoma, 114%; in the assay on LOX IMVI melanoma, 103%; with SK-MEL-28 melanoma, 108%.
For the compound `NC(CS/C(Cl)=C/Cl)C(=O)O` (stereo not given), the growth with K-562 leukemia is 89.2%; in the assay on MALME-3M melanoma, 89.6%; with MDA-MB-231 breast, 88.1%; with RXF 393 renal, 105%; with SF-268 CNS, 99.3%; with SF-295 CNS, 9.28% (active). Besides, the growth is 104% with SF-539 CNS; 78.3% in the assay with UACC-257 melanoma; 58.2% with M14 melanoma; 85.5% in the assay with HCT-15 colon; 86.8% in the assay with HT29 colon; 103% in the assay on SNB-75 CNS. For the same compound, the growth in the assay on SNB-19 CNS was 85.9%; in the assay with U251 CNS, 84.7%; in the assay with PC-3 prostate, 64.1%; in the assay with SK-MEL-5 melanoma, -60.9% (active); in the assay on UACC-62 melanoma, 77.4%; in the assay on LOX IMVI melanoma, -57.3% (active). Moreover, the growth in the assay on SK-MEL-28 melanoma was 73%.
With `O/N=C1\c2ccccc2-c2ccc(F)cc21`, the growth is 99.1% with K-562 leukemia; 114% in the assay on MALME-3M melanoma; 88.2% in the assay on MDA-MB-231 breast; 111% with RXF 393 renal; 117% with SF-295 CNS; 97% in the assay with SF-539 CNS. For the same compound, the growth in the assay with UACC-257 melanoma was 110%; in the assay with M14 melanoma, 107%; in the assay on HCT-15 colon, 74.6%; in the assay with SNB-75 CNS, 91.1%; with SNB-19 CNS, 101%; with U251 CNS, 106%. Moreover, the growth with PC-3 prostate was 89.1%; in the assay with SK-MEL-5 melanoma, 99.1%; in the assay on UACC-62 melanoma, 93.8%; in the assay on LOX IMVI melanoma, 96.6%; in the assay on SK-MEL-28 melanoma it was 111%.
`N#Cc1c2ccccc2nc2ccccc12`: the growth in the assay on DU-145 prostate was 112%; with K-562 leukemia, 106%; in the assay on MDA-MB-231 breast it was 99.4%; in the assay with SF-268 CNS, 105%; in the assay with SF-295 CNS, 98.7%; with UACC-257 melanoma it was 95.2%. Moreover, the growth was 120% in the assay with M14 melanoma; 110% in the assay with HT29 colon; 97.8% in the assay with SNB-75 CNS; 92.1% with SNB-19 CNS; 94.9% with U251 CNS; 91% in the assay with PC-3 prostate. The values for the growth in the assay on SK-MEL-5 melanoma, in the assay with LOX IMVI melanoma and with SK-MEL-28 melanoma were 94.8%, 101% and 132%, respectively.
`O=C1c2ccccc2Cc2cccc(Cl)c21`: the growth with K-562 leukemia is 91.5%; in the assay with MALME-3M melanoma, 94.2%; in the assay on MDA-MB-231 breast it was 95.4%; in the assay with RXF 393 renal, 89.7%; in the assay on SF-268 CNS, 93%; in the assay with SF-295 CNS it was 90.9%. Moreover, the growth in the assay on SF-539 CNS is 98.1%; in the assay with UACC-257 melanoma it was 104%; in the assay with M14 melanoma, 111%; in the assay on HCT-15 colon it was 97.4%; in the assay on HT29 colon, 87.7%; in the assay on SNB-75 CNS it was 117%. Further, the growth with SNB-19 CNS is 100%; in the assay with U251 CNS it was 101%; with PC-3 prostate, 92.9%; with SK-MEL-5 melanoma it was 96.2%; in the assay with UACC-62 melanoma it was 98.9%; in the assay on LOX IMVI melanoma it was 93.9%. The growth with SK-MEL-28 melanoma is 101%.
`CN1CCc2cc3c(c4c2C1C(O)c1ccccc1-4)OCO3` (stereo not given): the growth in the assay with UACC-62 melanoma is -88.3% [100 µM] (active) and -88.4% [100 µM] (active).
As for `CCc1oc2ccccc2c1C(=O)c1cc(Br)c(O)c(Br)c1`, the growth with MALME-3M melanoma was 94.8%; with MDA-MB-231 breast, 58.9%; in the assay on RXF 393 renal it was 51.6%; in the assay with SF-268 CNS, 75.4%; with SF-295 CNS, 52.8%; in the assay on SF-539 CNS it was 65.5%. Besides, the growth in the assay on UACC-257 melanoma was 66.2%; with M14 melanoma, 49.7%; in the assay on HCT-15 colon, 62.5%; in the assay with HT29 colon it was 89.3%; in the assay with SNB-75 CNS, 53.7%; with SNB-19 CNS, 78.4%. In addition, the growth in the assay with PC-3 prostate is 65.5%; in the assay with SK-MEL-5 melanoma, 46.1%; in the assay on UACC-62 melanoma, 38.9%; with LOX IMVI melanoma, 62.3%; in the assay on SK-MEL-28 melanoma it was 63.9%.
On to `O=C(c1ccccc1)c1ccc(O)c2ncccc12`, for which the growth was 15% with K-562 leukemia; 56.1% with MALME-3M melanoma; 38.2% in the assay on MDA-MB-231 breast; 41.8% in the assay with RXF 393 renal; 34.3% in the assay with SF-268 CNS; 74.6% with SF-295 CNS. Moreover, the growth in the assay on SF-539 CNS was 21.6%; with UACC-257 melanoma it was 17.3%; with M14 melanoma, 35.5%; with HCT-15 colon, 25.7%; with HT29 colon, 96.1%; with SNB-75 CNS, 58.7%. The growth in the assay with SNB-19 CNS is 38.4%; in the assay with U251 CNS it was 28.4%; in the assay with PC-3 prostate, 32.2%; in the assay with SK-MEL-5 melanoma it was 26.8%; with UACC-62 melanoma it was 33.9%; in the assay on LOX IMVI melanoma, 31.4%. For the same compound, the growth in the assay with SK-MEL-28 melanoma is 68%.
